Screening data from PubChem.
VHR inh abs – VHR1 phosphatase inhibitors, primary screen, biochemical, absorbance, uHTS. inhibition, % at 13.3 µM. recombinant VHR phosphatase, pNPP absorbance. hit rate 0.52% among 290,000. Dual specificity protein phosphatase 3 (Homo sapiens), P51452; in the data active means inhibition above about 50%
PfHsp40 rescue – rescue of yeast from PfHsp40 toxicity, primary screen, S. cerevisiae, ATP luminescence | growth rescue, % at 12.5 µM | hit rate 0.68% among 340,000 | S. cerevisiae expressing PfHsp40, growth rescue; in the data active means growth rescue above about 28%, passing the limit was not always enough; inconclusive means no clear call, values can overlap the other calls;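 further: yeast W303a lacking pdr1 and pdr3 grown in galactose medium; growth measured after three days at 30 °C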
MazF activator – activators of E. coli MazEF toxin-antitoxin RNase, primary screen, biochemical, fluorescence, uHTS; activation, % at 20 µM; AID 504720, 2011; FAM/BHQ RNA-DNA oligo cleavage fluorescence, 5 h; Endoribonuclease toxin MazF (Escherichia coli (strain K12)), P0AE70; hit rate 0.32% among 350,000; in the data active means activation above about 50%
PrPC TRFRET – inhibitors of human cell surface prion protein PrPC, primary screen, cell-based, TR-FRET; TR-FRET read-out; Major prion protein (Homo sapiens), P04156; hit rate 0.43% among 370,000; inhibition, % at 13.8 µM; in the data active means inhibition above about 24%; further: 0% = median of the test wells and 100% = reference compound wells
PrP UTR inh – inhibition of PrP 5' UTR reporter expression; AID 488862, 2010; inhibition, % (test concentration not listed); cell-based PrP 5' UTR mRNA reporter, plate reader; hit rate 0.35% among 340,000; in the data active means inhibition above about 52%; further: 0 = median of the neutral control wells
BJeLR lethal – MLPCN primary cell-based screen for lethality selective to Ras in HRASV12 cells | BJeLR (HRASV12) viability, CellTiter-Glo ATP luminescence, 48 h | inhibition, % (no concentration beside the values) | hit rate 0.17% among 300,000 | AID 1554, 2009; in the data active means inhibition above about 50%; inconclusive means no clear call, values can overlap the other calls
PrPC TRFRET cf – confirmation of inhibitors of cell surface human prion protein, confirmation, cell-based, TR-FRET | hit rate 65% among 1,500 | AID 743200, 2013 | cell surface PrPC level | shares compounds with PrPC TRFRET | inhibition, % at 13.8 µM; in the data active means inhibition above about 25%
LD9 tox – cytotoxicity in LD9 cells, cytotoxicity control for cell surface PrPc inhibitor project, cell-based, luminescence, high throughput. shares compounds with PrPC TRFRET. luminescence viability. inhibition, % at 13.8 µM. hit rate 29% among 1,500. AID 743201, 2013; in the data active means inhibition above about 9.5%
* = called active by the depositor; ? = inconclusive; · = not tested or not shown. Sampled rows, rich in hits. Any-hit rate of the full collection: about 2.1%.

SMILES	VHR inh abs	PfHsp40 rescue	MazF activator	PrPC TRFRET	PrP UTR inh	BJeLR lethal	PrPC TRFRET cf	LD9 tox
COc1nc(NCCc2ccc(OC)c(OC)c2)nc(Nc2ccccc2)n1	19	1	4	2	-19	4	·	·
COC(=O)[C@]12C[C@H](CC(=O)N3CCN(C(=O)c4ccco4)CC3)C(=O)N(Cc3ccc4c(c3)OCO4)C1=C[C@H](C(C)(C)C)O[C@@H]2C	·	·	·	-10	·	·	·	·
CCCCn1c(N)c(N(CCOC)C(=O)CCC2CCCCC2)c(=O)[nH]c1=O	·	1	-2	1	-1	·	·	·
CCOC(=O)CCCCCC(=O)Nc1ccc2c(c1)C(=O)N([C@H](C)CO)C[C@@H](C)[C@H](CN(C)S(=O)(=O)c1cn(C)cn1)O2	·	-1	6	7	12	·	·	·
COC(=O)c1ccccc1NC(=O)C(C)Oc1ccccc1 (configuration not stated)	13	2	2	-2	1	·	·	·
Brc1c(CSc2nc3ccccc3o2)nc2ncccn12	30	-2	4	49*	-54	10	47*	-6
CCOC(=O)c1c(C)n(-c2ccccc2)c2ccc(O)cc12	22	-1	5	27*	-4	4	-2	-8
Cc1ccc(-n2nc3c(SCCN4CCOCC4)nnc(C)c3c2C)cc1	14	-1	-13	33*	1	-21	56*	-4
O=C(Cc1cccs1)Nc1nc(-c2ccc(F)cc2F)cs1	-23	?	2	26*	-12	15	16	-7
NS(=O)(=O)c1ccc(NC(=O)CSc2nc3ccccc3c(=O)n2-c2ccc(Br)cc2)cc1	·	·	·	34*	·	·	20	-1
CC1=C(O)C(=O)C=C2C1=CC=C1C2(C)CCC2(C)C3CC(C)(C(=O)O)CCC3(C)CCC12C (configuration not stated)	·	0	-8	62*	24	·	89*	98*
Nc1ccc2nc(-c3ccc(-c4nc5ccc(N)cc5[nH]4)cc3)[nH]c2c1	-41	·	-7	26*	·	4	25*	1
CCCCn1c(C)nc2c(=O)n(C)c(=O)[nH]c21	7	3	9	2	-27	1	·	·
CC(=O)NC(c1ccccc1)c1nc(-c2cccc(C#N)c2)cs1 (configuration not stated)	·	·	·	-5	·	·	·	·
O=C(NCc1ccc(Cl)cc1)c1cccc(NC(=O)c2ccccc2)c1	-7	1	-1	32*	-6	-26	27*	-2
COC(=O)[C@H](CC1(c2cn(S(=O)(=O)CC[Si](C)(C)C)c3ccccc23)C(=O)Nc2ccccc21)NC(=O)OC(C)(C)C (some centres not stated)	·	·	·	47*	·	·	59*	-1
CS(=O)(=O)c1ncc(Cl)c(C(=O)Nc2ccc3ccccc3c2)n1	17	14	-14	84*	-25	17	77*	87*
NC1=NC[C@H](Cc2ccc(O)cc2)N1CCc1cccc(F)c1	22	?	6	-2	-52	-5	·	·
Cc1ccc(S(=O)(=O)Nc2cccc3cccnc23)cc1	18	?	8	39*	-7	2	72*	82*
Cc1cc2cc(CNS(=O)(=O)c3ccc4ccccc4c3)ccc2n1C	2	-1	3	43*	-6	3	37*	3
CCOc1ccc(N2C(=O)S/C(=C\c3cccn3C)C2=O)cc1	-16	-2	28	-4	-27	-4	·	·
Cc1ccccc1-c1cc(C(=O)NCc2ccc(OC(F)(F)F)cc2)n(CC2CC(c3cccnc3)=NO2)n1 (configuration not stated)	·	3	-4	1	0	·	·	·
CNC(=O)[C@@H](NC(=O)[C@H](CC(C)C)[C@H](O)C(=O)NO)C(C)(C)C	·	·	·	61*	·	·	65*	-3
O=C(Nc1nc(-c2ccccn2)cs1)c1ccc(F)c(S(=O)(=O)N2CCOCC2)c1	·	-1	-3	27*	42	·	33*	18*
O=C(CSc1nnc(COc2ccccc2)n1-c1ccccc1)c1ccccc1	7	2	5	5	-1	-1	·	·
SMILES	VHR inh abs	PfHsp40 rescue	MazF activator	PrPC TRFRET	PrP UTR inh	BJeLR lethal	PrPC TRFRET cf	LD9 tox
CC1CCCC(C)N1C(=O)CSc1nnc(COc2ccccc2)n1-c1ccccc1 (configuration not stated)	23	-2	5	37*	-24	-3	34*	-4
Cc1nn(C)cc1CN(C)C(=O)c1cc(-c2ccccc2)nc2ccc(Br)cc12	19	-1	-1	68*	-4	-1	81*	6
Cc1cc(-c2nnc(SCC(=O)NC3CC3)n2C(C)C)cs1	24	0	7	7	-14	-11	·	·
O=C(CCN1C(=O)/C(=C/c2ccc(F)cc2)SC1=S)Nc1cc([N+](=O)[O-])ccc1O	1	-1	-3	1	-30	7	·	·
Clc1cccc(CNc2nc(-c3ccccn3)nnc2-c2ccccc2)c1	·	·	·	29*	·	·	37*	43*
O=C(CSc1ncnc2ccccc12)NCCc1ccccc1	14	-1	4	62*	-25	-1	79*	-8
CCOc1ccc2[nH]c(C)c(CN3CCOCC3)c(=O)c2c1	12	-1	-14	32*	-22	-14	3	-3
O=C(NCCN1CCCC1)c1ccc(Cn2c(=S)[nH]c3cc4c(cc3c2=O)OCO4)cc1	29	-2	-13	-4	-4	4	·	·
CCNC(=O)C1(C)CCCN(C(=O)c2nc(C)oc2C)C1 (configuration not stated)	·	·	·	2	·	·	·	·
Cc1ccc(CNC(=O)O[C@H]2CC[C@@]34CCCN3C(=O)CCC[C@H]4[C@H]2C)cc1	·	·	·	-2	·	·	·	·
CN(C(=O)COC(=O)c1ccccc1Nc1ccccc1)c1c(N)n(Cc2ccccc2)c(=O)[nH]c1=O	·	-2	-12	29*	-14	-3	38*	-8
Cc1ccc(C(=O)Nc2ncc(Cc3ccccc3)s2)o1	19	0	1	27*	-19	6	26*	3
Fc1ccc2[nH]c3c(N4CCc5ccccc5C4)ncnc3c2c1	20	·	8	26*	·	7	35*	20*
N=C1C(c2nc3ccccc3s2)=C(O)CN1NC(=O)c1c[nH]c2ccccc12	8	1	-26	26*	-7	2	34*	6
O=C1NCCc2cc3c(cc21)OCO3	8	-2	4	-5	-9	-5	·	·
COc1ccc(CCNC(=O)CN2C(=O)NC3(CCOc4ccccc43)C2=O)cc1 (configuration not stated)	·	0	2	-6	-27	·	·	·
CC(C)(C)c1ccc(S(=O)(=O)Nc2ccc(Cc3ccncc3)cc2)cc1	-4	5	7	28*	-16	-2	44*	7
